Reference: PubChem BioAssay AID1563 (The Scripps Research Institute Molecular Screening Center, 2009)
This is one part of the list. Values without a mark were called inactive. No stated cut-off is given here; in the data, active means activation above about 21%; inactive means the rest.

Target: Sphingosine 1-phosphate receptor 1 (Homo sapiens) (UniProt P21453)
Assay: S1P1 receptor agonists, human, counter-screen for S1P4 agonist project, cell-based (AID 1563);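 further: 0% = vehicle wells and 100% = reference agonist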
Conditions: S1P1 agonist cell-based assay, at 4.98 µM, active compounds read high

Sphingosine 1-phosphate receptor 1 (Homo sapiens), sequence (P21453 whole entry, looked up): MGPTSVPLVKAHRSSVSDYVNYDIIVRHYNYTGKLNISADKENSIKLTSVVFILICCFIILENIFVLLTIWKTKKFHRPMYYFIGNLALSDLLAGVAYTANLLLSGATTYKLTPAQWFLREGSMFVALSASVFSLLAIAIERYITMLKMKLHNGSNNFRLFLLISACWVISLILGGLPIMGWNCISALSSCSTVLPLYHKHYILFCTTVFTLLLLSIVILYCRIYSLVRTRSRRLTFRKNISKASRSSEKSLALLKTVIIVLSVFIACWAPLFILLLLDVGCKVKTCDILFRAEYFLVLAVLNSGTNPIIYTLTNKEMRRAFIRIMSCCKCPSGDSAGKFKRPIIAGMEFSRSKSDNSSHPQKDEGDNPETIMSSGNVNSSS

CC(C)N(CC#CCC1(O)c2ccccc2-c2ccccc21)C(C)C
activation: 1.18%
